Screens: PubChem, several laboratories
Rows were chosen to be rich in hits. Some 0.67% of all compounds tested hit in one or more screens of this group.
BH1578 lux ind – inducers of Vibrio cholerae quorum light production without autoinducers. V. cholerae BH1578 lux reporter, luminescence, 6 h. activation, % at 18.7 µM. hit rate 0.16% among 350,000. AID 588436; in the data active means activation mostly above about 9.7%, no sharp cut-off
RN4220 kill – kills Staphylococcus aureus RN4220; AID 1259311; hit rate 0.33% among 330,000; inhibition, % (concentration not given with the values); S. aureus RN4220 growth, OD600, 16 h; in the data active means inhibition above about 85%
Sa ugtP lethal – compounds lethal to S. aureus RN4220 ugtP deletion mutant; OD600 growth, 16 h; hit rate 0.54% among 330,000; AID 1259309; growth inhibition, % (concentration not given with the values); in the data active means growth inhibition above about 68%
TcdB GH inh – inhibitors of Clostridioides difficile toxin B glycohydrolase. P18177. TcdB glycohydrolase enzymatic assay, plate reader. inhibition, % at 9.99 µM. hit rate 0.24% among 350,000. AID 652162; in the data active means inhibition above about 10%
Each line names hits and unclear results; the compound was inactive in the other large screens; ! = a repeat was not active.

COc1ccc2c(c1)OC(c1cccc(C(F)(F)F)c1)C(OC(=O)NCCc1ccc(OC)c(OC)c1)C2=O (stereo not given)	none (no result: BH1578 lux ind, TcdB GH inh)
COC(=O)C1=C(c2ccc3ccccc3c2)CC2CCC1N2C (stereo not given)	none (no result: BH1578 lux ind, TcdB GH inh)
C#CCOCCOCCOCCNc1nc(N2CCN(C(=O)C(CCCCN)n3cc(C(N)C(C)CC)nn3)CC2)nc(N2CCN(C(=O)C(C(C)CC)n3cc(C(N)CC(C)C)nn3)CC2)n1 (stereo not given)	none (no result: BH1578 lux ind, TcdB GH inh)
O=C(Nc1ccccc1F)N1C[C@@H]2N[C@H](C1)C2c1ccc(-c2cccc(F)c2)cc1 (stereo not given in full)	TcdB GH inh 23.5! (no result: BH1578 lux ind, RN4220 kill, Sa ugtP lethal)
O=C(NN=Cc1cccc([N+](=O)[O-])c1)c1cc(-c2ccccc2)nc2ccccc12	none (no result: BH1578 lux ind, TcdB GH inh)
CNC(=O)C[C@@H]1CC[C@@H]2[C@H](COc3ccc(NS(=O)(=O)c4ccccc4C)cc3C(=O)N2C)O1	TcdB GH inh 15.3 (no result: BH1578 lux ind, RN4220 kill, Sa ugtP lethal)
N/C(=N\N=C\c1ccc(O)cc1)c1nonc1N	TcdB GH inh 28 (no result: RN4220 kill, Sa ugtP lethal)
COc1ccc(-c2n[nH]c(=S)n2N=Cc2cccn2C)cc1	none (no result: BH1578 lux ind, TcdB GH inh)
CN(/N=C/c1cc([N+](=O)[O-])ccc1O)c1ccccc1	none (no result: RN4220 kill, Sa ugtP lethal)
C=CCN1CCc2c(cc(O)c(O)c2Br)C(c2ccccc2)C1 (stereo not given)	none (no result: BH1578 lux ind, TcdB GH inh)
O=C(Nc1ccc(N2CCOCC2)c(Cl)c1)c1ccc(-n2cnnc2)cc1	none
C/C(CCc1oc2ccc(Cl)cc2c1-c1ccc(C)o1)=N\O	none (no result: RN4220 kill, Sa ugtP lethal, TcdB GH inh)
CSc1nc(-c2ccc(Cl)cc2Cl)[nH]c(=O)c1C#N	TcdB GH inh 13
C=CCn1c(SCc2c(C)noc2C)nc2sc3c(c2c1=O)CCCCC3	Sa ugtP lethal 88 (no result: TcdB GH inh)
Oc1ccc(-c2nc3ccc4ccccc4c3c3c2CCC3)cc1O	Sa ugtP lethal 98.4 (no result: TcdB GH inh)
Cc1cnc(C(=O)OCC(=O)Nc2ccc(OCc3ccccc3)cc2)cn1	TcdB GH inh 12.6
CCCCNC(=O)C1CCN(S(=O)(=O)c2c(C)noc2/C=C\c2ccc(OC)cc2)CC1	TcdB GH inh 84.9
Cc1cccc(NC(=O)COc2ccc(C=Cc3[nH]c(=O)[nH]c(=O)c3[N+](=O)[O-])cc2)c1	none (no result: BH1578 lux ind, TcdB GH inh)
N[C@@H](C(=O)N[C@@H]1C(=O)N2C(C(=O)O)=C(Cl)CS[C@H]12)c1ccccc1	none (no result: RN4220 kill, Sa ugtP lethal)
CC(NC(=O)c1nc[nH]c1C(=O)NCCCCCN)C(=O)OCc1ccccc1 (stereo not given)	none (no result: BH1578 lux ind, TcdB GH inh)
Cc1noc(C)c1S(=O)(=O)N(C)CC1Oc2c(NC(=O)NC(C)C)cccc2C(=O)N(C(C)CO)CC1C (stereo not given)	none (no result: BH1578 lux ind, TcdB GH inh)
CCN1/C(=C/c2ccc3cc(C)ccc3[n+]2CC)Sc2cc(C)c(C)cc21	RN4220 kill 100, Sa ugtP lethal 100
NC(N)=NC(=O)c1nc(Cl)c(N2CCCCCC2)nc1N	none (no result: RN4220 kill, Sa ugtP lethal)
COC(=O)C(=CC=Cc1ccccc1)NC(=O)c1ccccc1	none (no result: BH1578 lux ind, TcdB GH inh)
CC1CN(S(=O)(=O)c2ccc(C(=O)Nc3nnc(-c4ccc5c(c4)CCCC5)o3)cc2)CC(C)O1 (stereo not given)	RN4220 kill 98.8, Sa ugtP lethal 98.6
COc1ccc(-c2nc3ccccc3n2Cc2ccccc2)cc1	none (no result: TcdB GH inh)
Cc1c(CCOC(=O)C23CC4(C)CC(C)(CC(C)(C4)C2)C3)sc[n+]1CC(=O)c1ccccc1	RN4220 kill 98, Sa ugtP lethal 100
CC(C)CN(CC(C)C)C1=NC(=Cc2ccco2)C(=O)N1c1ccccc1	none (no result: BH1578 lux ind, TcdB GH inh)
CCNC(=O)[C@H]1[C@H](CO)[C@H]2Cn3c(ccc(-c4ccccc4)c3=O)[C@H]2N1CC	TcdB GH inh 14 (no result: BH1578 lux ind, RN4220 kill, Sa ugtP lethal)
CC(N=Cc1cc([N+](=O)[O-])ccc1O)c1ccccc1 (stereo not given)	RN4220 kill 85
Cc1ccccc1-n1c(SCC(N)=O)nc2sc(-c3ccccc3)cc2c1=O	none (no result: BH1578 lux ind, TcdB GH inh)
Cc1cc(Cl)ccc1NC(=O)CCC(=O)N/N=C/c1cc([N+](=O)[O-])ccc1O	none (no result: RN4220 kill, Sa ugtP lethal)
Cc1nc(-c2ccccn2)nc(SCC(=O)c2ccc(F)cc2)c1Cl	TcdB GH inh 12
CCSc1ccc(C2C3C(=O)N(C)C(=O)C3[C@]3(C(=O)OC)CCCCN23)cc1OC (stereo not given in full)	none (no result: BH1578 lux ind, TcdB GH inh)
CC(=O)Nc1ccc(NC(=O)c2ccc3c(c2)CCN3S(C)(=O)=O)cc1	none
COc1cccc(-c2coc3c(C)c4oc(=O)c(CCC(=O)O)c(C)c4cc23)c1	RN4220 kill 100, Sa ugtP lethal 100
C=CCSc1nc2c(c(C3CC=CCC3)c1C#N)CCC2 (stereo not given)	Sa ugtP lethal 97 (no result: TcdB GH inh)
COc1cccc(-c2coc3c(C)c4oc(=O)c(CC(=O)O)c(C)c4cc23)c1	RN4220 kill 95, Sa ugtP lethal 99
CCCOC(=O)C[N+](C)(C)CCOC1CC2CCC1(C)C2(C)C (stereo not given)	none
CC(C)CC1CN=C(Nc2ccccc2)N1CC1CCCC1 (stereo not given)	none (no result: BH1578 lux ind, TcdB GH inh)
CC(C)CCOC(=O)C[N+](C)(C)CCOC1CC2CCC1(C)C2(C)C (stereo not given)	Sa ugtP lethal 100.7
Cc1cccn2c(=O)nc(SCC(=O)c3ccc(Cl)cc3)nc12	BH1578 lux ind 89.3
C/C(CCc1oc2ccc(Br)cc2c1-c1ccc(C)o1)=N/O	none (no result: RN4220 kill, Sa ugtP lethal, TcdB GH inh)
